ChEMBL document CHEMBL3988442, “University of Dundee, Small-Polar-MMV Screening Library” (2021)

These compounds were tested against T1, Proteasome subunit beta (Trypanosoma cruzi) (UniProt O96673) (assay: Trypanosoma cruzi proteasome chymotrypsin-like activity (TcProtChymo) assay.). Conditions: 9.37 µM.
T1 sequence (whole entry): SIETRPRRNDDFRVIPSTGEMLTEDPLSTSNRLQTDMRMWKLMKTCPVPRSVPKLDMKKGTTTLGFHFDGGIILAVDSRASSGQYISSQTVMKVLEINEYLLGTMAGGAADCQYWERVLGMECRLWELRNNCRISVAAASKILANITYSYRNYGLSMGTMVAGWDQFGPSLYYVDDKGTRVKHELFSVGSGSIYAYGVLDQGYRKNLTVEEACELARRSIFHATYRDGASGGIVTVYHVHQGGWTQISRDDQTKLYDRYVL
Assay type: functional
Design: scale not given: direction of the effect not stated beside the values

SMILES | Percent Effect [%]
Cc1cccc(N2CC[C@@H]3CN(C(=O)c4ccco4)CCO[C@@H]3C2)n1 | 9.78
CCC1=N[C@@]2(CC[C@@H]3CN(CC(=O)N(C)C)C[C@@H]32)C(=O)N1CC1CC1 | 17.2
CCCC(NC(=O)c1ccc(OC)cc1F)c1nnn[nH]1 (stereo not given) | 9.24
Cc1noc(C(C)N2CCN(CC(=O)N3CCOCC3)CC2)n1 (stereo not given) | -3.93
c1ccc(CN2CCCC2Cn2cncn2)nc1 (stereo not given) | 5.32
O=C(c1ccno1)N1CC[C@@H]2O[C@@H](COCCN3CCCC3)CC[C@@H]21 | 21.2
CCOc1ccnc(N2CCN(C(=O)c3cccnc3O)CC2)n1 | 4.5
CC(C)(C(=O)NCC(N)=O)c1ccccc1F | 6.67
CCOc1ncccc1C(=O)N(C)Cc1ncc(C)c(OC)c1C | 12.5
Cc1cccc(C(=O)N2C[C@@H]3CCN(c4cccnc4)C[C@@H]3C2)c1 | 1.67
CC(OCC(F)(F)F)C(=O)Nc1ccc(-n2cncn2)nc1 (stereo not given) | 8.49
Cc1noc(C)c1-c1cncc(C2CCCN2Cc2ccncc2)n1 (stereo not given) | 6.08
C=C(C)CN(Cc1cccc(O)c1)C1CCC(O)CC1 (stereo not given) | 6.44
COc1ccccc1CC(=O)N1CCC(NCc2c[nH]nc2C)CC1 | 3.95
CC(C)Cc1noc(CN2CCN(CCO)CC2)n1 | 12
COc1cccc(CN(C)C(=O)CN2CC(n3nc(C)cc3C)C2)c1 | 24.3
CCc1noc(C)c1C(=O)N1CCCC1Cn1nc(C)cc1C (stereo not given) | -3.47
COc1ccc(CN(C)C(=O)CCc2c(C)nc(C)[nH]c2=O)cc1OC | 20.2
Cc1cc(N2CCCN(C(=O)Cc3ccc(O)c(Cl)c3)CC2)ccn1 | 22.2
Cc1ccc2nc(C3CCN(CCO)CC3)nn2c1 | 4.79

SMILES | Percent Effect [%]
Cc1ccsc1C(=O)N1CC(C(=O)N2CCOCC2)C2(CCOCC2)C1 (stereo not given) | 13.1
Cc1ccccc1C(=O)NCc1ccc(N2CCNC(=O)C2)cc1 | 14.3
CC1CCN(S(=O)(=O)NCCCn2cncn2)CC1 | 5.49
CCN(Cc1ccc2c(c1)OCO2)C(=O)NC(C)Cn1cccn1 (stereo not given) | 8.78
CCN(CC)C(=O)CCc1c(C)nc2cc(O)nn2c1C | 24.1
CC(C)NC(=O)[C@@H]1C[C@H](N)CN1C(=O)c1cc2ccccc2[nH]c1=O | 12.3
CCc1ccc(NC(=O)N2C[C@H]3C[C@H](C(=O)NC)[C@@H](C2)O3)cc1 | 5.4
CCN1CC2(CCNCC2)COc2ccccc2S1(=O)=O | 13.1
CN1CCc2cc(C(CNS(=O)(=O)c3cccs3)N3CCCC3)ccc21 (stereo not given) | 8.88
CC(NC(=O)N(C)Cc1ccc(Cl)s1)c1ccccn1 (stereo not given) | 6.86
O=c1oc(-c2cccs2)nn1CC(O)c1ccccc1 (stereo not given) | 5.58
Cc1cc(NC(=O)NCc2ccccc2OC(F)F)n(C)n1 | 21.3
O=C(Cn1ccc2ccccc21)NCc1ccc(C(=O)O)cc1 | 15.8
CCCNC(=O)Cn1nc(C(C)C)c2cnn(C(C)(C)C)c2c1=O | 16.1
Cc1ccc(CNCc2nnc3n2CCCC3C(F)(F)F)s1 (stereo not given) | 18
CCn1c(Cn2cncn2)nnc1C1CCN(Cc2ccncc2)CC1 | 4.72
CC(=O)c1cc(CC(=O)NCc2ccc(CN(C)C)cc2)cs1 | -1.21
CN(Cc1ccsc1)C(=O)CN1CCCC1Cn1cccn1 (stereo not given) | 3.8
c1cnnc(N2CCCC2CNCc2nc3ccccc3o2)c1 (stereo not given) | 21
CCN1C[C@@H]2[C@@H](OC)CCN(S(=O)(=O)c3ccccc3)[C@@H]2C1 | 11.4

Species: Homo sapiens
Experiment: To identify inhibition of the IFN signalling (Jak-Stat) pathway via expression of an eGFP reporter gene under the control of an IFN-stimulated response element (ISRE) containing MxA promoter.
Assay type: functional
Design: scale not given: direction of the effect not stated beside the values
Conditions: 30 µM

SMILES | Percent Effect [%]
Cc1cccc(N2CC[C@@H]3CN(C(=O)c4ccco4)CCO[C@@H]3C2)n1 | 6.1
CCC1=N[C@@]2(CC[C@@H]3CN(CC(=O)N(C)C)C[C@@H]32)C(=O)N1CC1CC1 | 4.45
CCCC(NC(=O)c1ccc(OC)cc1F)c1nnn[nH]1 (stereo not given) | -13.2
Cc1noc(C(C)N2CCN(CC(=O)N3CCOCC3)CC2)n1 (stereo not given) | -8.61
c1ccc(CN2CCCC2Cn2cncn2)nc1 (stereo not given) | -14.3
O=C(c1ccno1)N1CC[C@@H]2O[C@@H](COCCN3CCCC3)CC[C@@H]21 | -0.519
CCOc1ccnc(N2CCN(C(=O)c3cccnc3O)CC2)n1 | 2.56
CC(C)(C(=O)NCC(N)=O)c1ccccc1F | -3.33
CCOc1ncccc1C(=O)N(C)Cc1ncc(C)c(OC)c1C | 27.5
Cc1cccc(C(=O)N2C[C@@H]3CCN(c4cccnc4)C[C@@H]3C2)c1 | 16.4
CC(OCC(F)(F)F)C(=O)Nc1ccc(-n2cncn2)nc1 (stereo not given) | 22.3
Cc1noc(C)c1-c1cncc(C2CCCN2Cc2ccncc2)n1 (stereo not given) | 32.8
C=C(C)CN(Cc1cccc(O)c1)C1CCC(O)CC1 (stereo not given) | -11.6
COc1ccccc1CC(=O)N1CCC(NCc2c[nH]nc2C)CC1 | 2.04
CC(C)Cc1noc(CN2CCN(CCO)CC2)n1 | 11.2
COc1cccc(CN(C)C(=O)CN2CC(n3nc(C)cc3C)C2)c1 | 23.1
CCc1noc(C)c1C(=O)N1CCCC1Cn1nc(C)cc1C (stereo not given) | -20.2
COc1ccc(CN(C)C(=O)CCc2c(C)nc(C)[nH]c2=O)cc1OC | -1.63
Cc1cc(N2CCCN(C(=O)Cc3ccc(O)c(Cl)c3)CC2)ccn1 | -10.9
Cc1ccc2nc(C3CCN(CCO)CC3)nn2c1 | 23.1

SMILES | Percent Effect [%]
Cc1ccsc1C(=O)N1CC(C(=O)N2CCOCC2)C2(CCOCC2)C1 (stereo not given) | 0.0644
Cc1ccccc1C(=O)NCc1ccc(N2CCNC(=O)C2)cc1 | -13.4
CC1CCN(S(=O)(=O)NCCCn2cncn2)CC1 | 23.8
CCN(Cc1ccc2c(c1)OCO2)C(=O)NC(C)Cn1cccn1 (stereo not given) | 5.38
CCN(CC)C(=O)CCc1c(C)nc2cc(O)nn2c1C | 3.53
CC(C)NC(=O)[C@@H]1C[C@H](N)CN1C(=O)c1cc2ccccc2[nH]c1=O | -0.74
CCc1ccc(NC(=O)N2C[C@H]3C[C@H](C(=O)NC)[C@@H](C2)O3)cc1 | 11.2
CCN1CC2(CCNCC2)COc2ccccc2S1(=O)=O | 2.26
CN1CCc2cc(C(CNS(=O)(=O)c3cccs3)N3CCCC3)ccc21 (stereo not given) | 12.5
CC(NC(=O)N(C)Cc1ccc(Cl)s1)c1ccccn1 (stereo not given) | 14.4
O=c1oc(-c2cccs2)nn1CC(O)c1ccccc1 (stereo not given) | 7.94
Cc1cc(NC(=O)NCc2ccccc2OC(F)F)n(C)n1 | 4.53
O=C(Cn1ccc2ccccc21)NCc1ccc(C(=O)O)cc1 | -18.3
CCCNC(=O)Cn1nc(C(C)C)c2cnn(C(C)(C)C)c2c1=O | 5.42
Cc1ccc(CNCc2nnc3n2CCCC3C(F)(F)F)s1 (stereo not given) | 11.4
CCn1c(Cn2cncn2)nnc1C1CCN(Cc2ccncc2)CC1 | -4.54
CC(=O)c1cc(CC(=O)NCc2ccc(CN(C)C)cc2)cs1 | 1.37
CN(Cc1ccsc1)C(=O)CN1CCCC1Cn1cccn1 (stereo not given) | -6.97
c1cnnc(N2CCCC2CNCc2nc3ccccc3o2)c1 (stereo not given) | -2.37
CCN1C[C@@H]2[C@@H](OC)CCN(S(=O)(=O)c3ccccc3)[C@@H]2C1 | -3.22
